Source: PubChem BioAssay (Tox21)
Results filed as inconclusive are left out. Active and inactive are the calls of the source. Calls follow the shape of the full dose curve.

Columns and labels:
[1] = molecular target: Acetylcholinesterase (Homo sapiens) (UniProt P22303); test: Acetylcholinesterase (AChE) small molecule antagonists: colormetric cell-based qHTS assay (AID 1347395); also: nearly all actives have a fitted effect of over 30% in size
Procedure, shortened: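 After overnight attachment at 37 C, SH-SY5Y cells get 30 min compound exposure; detection cocktail (acetylthiocholine, DTNB) then incubates 90 min at 37 C, and absorbance reflects AChE-generated thiocholine.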

[2] = molecular target: Acetylcholinesterase (Homo sapiens) (UniProt P22303); test: Acetylcholinesterase (AChE) small molecule antagonists: enzyme-based qHTS assay (AID 1347397); settings: Potency: AChE enzyme activity inhibition; outcome: AChE enzyme activity inhibition; also: nearly all actives have a fitted effect of over 55% in size
Procedure, shortened: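 Compound or DMSO vehicle was pin-transferred onto recombinant human AChE (50 mU/mL as dispensed) and left 30 min at room temperature. Acetylthiocholine with DTNB then started the reaction, read colorimetrically 10 min later.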

[3] = molecular target: Acetylcholinesterase (Homo sapiens) (UniProt P22303); test: Acetylcholinesterase (AChE) small molecule antagonists: fluorescence cell-based qHTS assay (AID 1347398); settings: Potency: AChE activity; outcome: AChE activity; also: nearly all actives have a fitted effect of over 50% in size
Procedure, shortened: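 Using neuroblastoma SH-SY5Y cells as the enzyme source, test chemicals are preincubated 30 min at 37 C; AChE-driven acetylthiocholine cleavage is then quantified by thiocholine-dependent Thiolite Green fluorescence after 40 min at room temperature.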

[4] = molecular target: Acetylcholinesterase (Homo sapiens) (UniProt P22303); test: Acetylcholinesterase (AChE) small molecule antagonists: enzyme-based qHTS assay with human liver microsomes (AID 1347399); settings: Potency: qHTS inhibition; outcome: qHTS inhibition; also: nearly all actives have a fitted effect of over 60% in size
Procedure, shortened: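 Recombinant human AChE (50 mU/mL in the enzyme mix) and human liver microsomes (0.25 mg/mL final) were preincubated with compound and NADPH (0.25 mg/mL final) for 30 min at 37 C. Acetylthiocholine/DTNB was then added; thiocholine was read colorimetrically after 10 min at room temperature.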
% is scaled to controls: 0 for no effect and ±100 for the full control effect; potency is read from the fitted curve at half-maximal effect.

Chain of Acetylcholinesterase (Homo sapiens) (P22303 whole entry, looked up): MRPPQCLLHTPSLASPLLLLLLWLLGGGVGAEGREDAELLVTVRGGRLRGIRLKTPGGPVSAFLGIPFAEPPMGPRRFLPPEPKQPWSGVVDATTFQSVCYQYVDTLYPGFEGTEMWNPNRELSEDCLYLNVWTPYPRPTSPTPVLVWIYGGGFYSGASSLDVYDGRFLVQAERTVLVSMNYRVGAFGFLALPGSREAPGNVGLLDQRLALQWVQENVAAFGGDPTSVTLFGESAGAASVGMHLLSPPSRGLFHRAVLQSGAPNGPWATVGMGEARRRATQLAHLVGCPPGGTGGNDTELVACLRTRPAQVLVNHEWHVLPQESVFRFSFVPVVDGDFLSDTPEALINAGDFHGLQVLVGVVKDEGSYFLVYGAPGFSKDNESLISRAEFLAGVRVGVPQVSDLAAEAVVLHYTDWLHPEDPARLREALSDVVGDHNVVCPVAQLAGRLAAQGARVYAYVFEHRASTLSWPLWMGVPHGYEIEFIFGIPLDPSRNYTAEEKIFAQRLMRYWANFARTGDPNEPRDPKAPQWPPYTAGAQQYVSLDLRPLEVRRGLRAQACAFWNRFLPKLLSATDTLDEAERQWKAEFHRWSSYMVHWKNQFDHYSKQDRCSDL

COc1ccc(NS(=O)(=O)c2ccc(N)cc2)nn1
inactive: Potency [1] | Potency [2] | Potency [3] | Potency [4]

CC(C)CCC(=O)CCC(C)C
inactive: Potency [1] | Potency [2] | Potency [3] | Potency [4]

C#C[C@]1(OC(C)=O)CC[C@H]2[C@@H]3CCC4=C[C@@H](OC(C)=O)CC[C@@H]4[C@H]3CC[C@@]21C
inactive: Potency [1] | Potency [2] | Potency [3] | Potency [4]

CC(C)[N+](C)(C)CC(O)COc1cccc2ccccc12 (stereo not given)
inactive: Potency [1] | Potency [2] | Potency [3] | Potency [4]

CCC(C)N(C)C(=O)c1cc2ccccc2c(-c2ccccc2Cl)n1 (stereo not given)
inactive: Potency [1] | Potency [2] | Potency [3] | Potency [4]

COc1ccc2sc(C(=O)Nc3nnn[nH]3)c(OC(C)C)c2c1
inactive: Potency [1] | Potency [2] | Potency [3] | Potency [4]

CC(=O)CC(=O)Nc1ccc2[nH]c(=O)[nH]c2c1
inactive: Potency [1] | Potency [2] | Potency [3] | Potency [4]

CCCC1CCC(=O)CC1
inactive: Potency [1] | Potency [2] | Potency [3] | Potency [4]

[K+]
inactive: Potency [1] | Potency [2] | Potency [3] | Potency [4]

CCCCCc1ccc(N)cc1
inactive: Potency [1] | Potency [2] | Potency [3] | Potency [4]

Nc1ccnc(=O)[nH]1
inactive: Potency [1] | Potency [2] | Potency [3] | Potency [4]

CCN(CC)CCNC(C(=O)OCCC(C)C)c1ccccc1 (stereo not given)
inactive: Potency [1] | Potency [2] | Potency [3] | Potency [4]

O=C(c1ccco1)N1CCNCC1
inactive: Potency [1] | Potency [2] | Potency [3] | Potency [4]

CCCCCCCCCCCCCC=O
inactive: activity, negative = inhibition [1] 1.02% [at 10.5 µM] | activity change, negative = inhibition [2] 0.138% [at 10.5 µM] | activity change, negative = inhibition [3] 1.81% [at 10.5 µM] | activity change, negative = inhibition [4] -0.486% [at 10.5 µM]

C[Si]1(C)O[Si](C)(C)O[Si](C)(C)O1
inactive: Potency [1] | Potency [2] | Potency [3] | Potency [4]

CCCCCCCCC(C)=O
inactive: Potency [1] | Potency [2] | Potency [3] | Potency [4]

CC[C@@]1(c2ccccc2)NC(=O)N(C)C1=O
inactive: Potency [1] | Potency [2] | Potency [3] | Potency [4]

CC(=O)OC1C2(C)CCC(C2)C1(C)C (stereo not given)
inactive: Potency [1] | Potency [2] | Potency [3] | Potency [4]

Clc1cc(Cl)c2c(c1)N=C1CCCCCN1C2
active: Potency [1] 776 nM | Potency [2] 871 nM | Potency [3] 617 nM | Potency [4] 3890 nM

Cc1nc(C)c(C)nc1C
inactive: Potency [1] | Potency [2] | Potency [3] | Potency [4]
